{"source": "ChEMBL document CHEMBL3988442", "about": "“University of Dundee, Small-Polar-MMV Screening Library” (2021)", "note": "Hit rate of the full screen: of about 48,000 compounds, about 13,000 (27%) showed an effect of 50% or more. This is one part of the list.", "data": [{"test_system": "Wolbachia pipientis", "test": "Anti-Wolbachia Cell-Based Screen", "assay_type": "functional", "set-up": "scale not given: in the data most compounds retested in dose-response had high values", "details": "5 µM", "units": {"Percent Effect": "%"}, "values": [{"compound": "Cc1n[nH]c(C)c1CCC(=O)NC1CCCN(c2ccccc2F)C1", "note": "(stereo not given)", "Percent Effect": -4.293}, {"compound": "CN1C(=O)c2ccc(C(=O)N(Cc3cnn(C)c3)C3CC3)cc2C1=O", "Percent Effect": 106.1}, {"compound": "CSc1ncccc1C(=O)N(CCO)Cc1ccccc1", "Percent Effect": 110.2}, {"compound": "CC(=O)NCC(=O)N1CCOC2(CCCN(c3cccnc3)C2)C1.O=C(O)C(F)(F)F", "note": "(stereo not given)", "Percent Effect": -5.55}, {"compound": "CN(c1ccccc1)S(=O)(=O)c1cc2c(c(C(=O)O)c1)OCCO2", "Percent Effect": 4.597}, {"compound": "Cc1cnc2n(c1=O)C(CC(=O)NCc1cc(-c3cccs3)on1)CS2", "note": "(stereo not given)", "Percent Effect": -18.75}, {"compound": "Cc1ccn(-c2ccc(C(=O)N3CCCC(n4ccnc4)C3)cc2)n1", "note": "(stereo not given)", "Percent Effect": 4.214}, {"compound": "O=C(O)C(F)(F)F.O=C(c1ccoc1)N1CCOC2(COCCN(c3ncccn3)C2)C1", "note": "(stereo not given)", "Percent Effect": 21.15}, {"compound": "Cc1nn(C)cc1C(C)Nc1ncnc2sccc12", "note": "(stereo not given)", "Percent Effect": -14.94}, {"compound": "CCN(CCNC(=O)c1cccnc1OCCOC)C1CC1", "Percent Effect": 95.99}, {"compound": "Cc1csc(C2CCCN(C(=O)c3ccc(=O)n(C)n3)C2)n1", "note": "(stereo not given)", "Percent Effect": 3.739}, {"compound": "CC(NCc1ccc(OCC(N)=O)cc1)c1ccc2c(c1)CCCC2", "note": "(stereo not given)", "Percent Effect": -9.081}, {"compound": "O=C(CN1C(=O)c2ccccc2C1=O)N1CCOC2(CCOCC2)C1", "Percent Effect": -3.799}, {"compound": "O=C(c1ccncc1)N1CC[C@@H](O)[C@@H](O)[C@H](N2CCC(F)(F)CC2)C1", "Percent Effect": 113.1}, {"compound": "Cc1nc2c(c(NCCc3nccs3)n1)CCN(CC1CC1)CC2", "Percent Effect": 100.8}, {"compound": "CC(C)CSCCN1CCCN(S(C)(=O)=O)CC1", "Percent Effect": 87.23}, {"compound": "CCn1ccnc1CNCC(c1ccc(C)s1)N1CCOCC1", "note": "(stereo not given)", "Percent Effect": 53.4}, {"compound": "CCC(C)N1Cc2c(C(=O)N3CCOCC3)nn(C)c2C1.O=C(O)C(F)(F)F", "note": "(stereo not given)", "Percent Effect": 101.3}, {"compound": "CNC(=O)Cn1nc(C(C)C)c2cnn(C(C)(C)C)c2c1=O", "Percent Effect": -6.377}, {"compound": "CN1CC(c2ccccc2)CC2(CCN(C(=O)c3cccnn3)CC2)C1", "note": "(stereo not given)", "Percent Effect": 0.4144}, {"compound": "CC(=O)NC(C)C1=CCCN(Cc2ccc(C(=O)O)cc2)C1", "note": "(stereo not given)", "Percent Effect": -17.16}, {"compound": "CCCN(Cc1cnn(C)c1)S(=O)(=O)c1cc(C)cc(F)c1", "Percent Effect": 91.35}, {"compound": "CS(=O)(=O)NCC(=O)N[C@H]1CN(CC2CC2)C[C@@H]1c1ccccc1", "Percent Effect": 5.176}, {"compound": "CC(C)NC(=O)C1CCC2(CCN(Cc3cnn(C)c3)CC2)C1.O=C(O)C(F)(F)F", "note": "(stereo not given)", "Percent Effect": -6.614}, {"compound": "CS(=O)(=O)CCC(=O)N1CCC(c2cccc(F)c2)C1", "note": "(stereo not given)", "Percent Effect": -0.1646}, {"compound": "Cc1ccc(CN2CCC(n3cc(CN4CCC(O)CC4)nn3)CC2)s1", "Percent Effect": -6.735}, {"compound": "O=S1(=O)NC(c2ccnc(N3CCOCC3)n2)=Nc2ccccc21", "Percent Effect": 140.3}, {"compound": "O=c1cc(N2CCOCC2)cnn1CCc1ccc(F)cc1", "Percent Effect": -9.338}, {"compound": "CCn1ccnc1CN(C)Cc1nc(Cc2cccc(F)c2)no1", "Percent Effect": 17.71}, {"compound": "CC(NC1(CNC(=O)Cn2cccn2)CCOCC1)c1ccccc1", "note": "(stereo not given)", "Percent Effect": -4.179}, {"compound": "O=C(O)C(F)(F)F.O=C(O)C(F)(F)F.c1ccc(CN2CCC3(CC2)CCN(c2ccccn2)C3)nc1", "Percent Effect": 79.01}, {"compound": "Cc1cccc(S(=O)(=O)N2C[C@@H]3OCCN(C(C)C)[C@@H]3C2)c1", "Percent Effect": -15.31}, {"compound": "COc1ccc2cc(CN(C)CCc3cn[nH]c3)c(=O)[nH]c2c1", "Percent Effect": -3.299}, {"compound": "O=C(C1SCCc2sccc21)N1CCC(O)CC1", "note": "(stereo not given)", "Percent Effect": -0.1428}, {"compound": "COc1c(C2CCCN2C(=O)Cc2c(C)noc2C)c(C)nn1C", "note": "(stereo not given)", "Percent Effect": -5.371}, {"compound": "O=C(c1cnc(-c2ccccc2)nc1)N1CCOC2(CCCC2)C1", "Percent Effect": -7.447}, {"compound": "COCCNC(=O)c1cc(C)nc(C2CCN(C)CC2)n1", "Percent Effect": 102.6}, {"compound": "Cc1occc1C(=O)N1C[C@H](Oc2ccccn2)[C@H]2OCCC[C@H]21.O=C(O)C(F)(F)F", "Percent Effect": -5.077}, {"compound": "O=C(O)C(F)(F)F.c1ccc(OCc2nnn3c2CN(c2ncccn2)CCC3)nc1", "Percent Effect": -15.4}, {"compound": "Cc1cc(Cl)c(C)c(S(=O)(=O)N2CCN(Cc3ccccn3)CC2)c1Cl", "Percent Effect": 101.6}, {"compound": "CN(CCc1ccccc1)c1cnn(Cc2ccccn2)c(=O)c1", "Percent Effect": 5.151}, {"compound": "Cc1ncsc1C(=O)N(C)Cc1ccc(Br)o1", "Percent Effect": 23.63}, {"compound": "COCCNC(=O)CN(C)Cc1ccc(F)cc1Cl", "Percent Effect": 14.02}, {"compound": "CC(C)Cc1noc(CN2CCCC(CNS(N)(=O)=O)C2)n1", "note": "(stereo not given)", "Percent Effect": 6.336}, {"compound": "Cc1cc(C(=O)N2CCNC(c3ccccc3)C2)c2ccc(F)cc2n1", "note": "(stereo not given)", "Percent Effect": 81.03}, {"compound": "Cc1ccc(CN2C[C@H](O)C[C@H]2c2nc(-c3ccc(F)cc3)no2)cc1", "Percent Effect": -12.23}, {"compound": "CCOc1ccc(CN2CCC3(CC2)CNC(=O)C3)cn1", "Percent Effect": -1.206}, {"compound": "Cn1cc(CN2CCCC23CCN(C(=O)c2cccn2C)CC3)cn1.O=C(O)C(F)(F)F", "Percent Effect": -11.73}, {"compound": "CN(C)c1nccc(N2CCO[C@H]3CN(CC4CCOCC4)C[C@H]32)n1", "Percent Effect": 11.02}, {"compound": "CC(C)c1cc(C(=O)N2CCN(Cc3ccc(C#N)cc3)CC2)n[nH]1", "Percent Effect": 1.28}, {"compound": "CC[C@H]1CN(S(C)(=O)=O)CC[C@H]1CC(=O)NCCSC", "Percent Effect": -2.393}, {"compound": "Cc1ccc(OCC(=O)NC2CCN(S(C)(=O)=O)CC2)cc1", "Percent Effect": 137.9}, {"compound": "CCOc1ccc(NC(=O)c2cnc(N3CCCC3)nc2C)cc1", "Percent Effect": 17.2}, {"compound": "CN(Cc1csc(-c2cccs2)n1)CC(O)CO", "note": "(stereo not given)", "Percent Effect": 2.949}, {"compound": "Cc1ccc(C(=O)O)cc1-c1cccc(C(C)N(C)C)c1", "note": "(stereo not given)", "Percent Effect": -7.98}, {"compound": "CS(=O)(=O)N1CCC(Nc2ccnc3ccc(Cl)cc23)CC1", "Percent Effect": -4.778}, {"compound": "C=Cn1ncc(CN2C[C@@H]3C[C@@H](O)CN3C[C@H]2Cc2ccccc2)c1C", "Percent Effect": 130.9}, {"compound": "CCc1nc(CN2CCc3c(ncn3C3CC3)C2)cs1", "Percent Effect": 49.69}, {"compound": "CNC(=O)C(C)(C)N1CCC[C@H]1C(=O)NCCN1CCCC1.Cl.Cl", "Percent Effect": 7.406}, {"compound": "CC(C)c1nnc2n1CCN(CC(=O)Nc1nncs1)C2", "Percent Effect": 3.103}]}]}
